SMILES strings stand for the structures. Activity calls are given as the source filed them.

The results in this text go back to PubChem BioAssay.

The subject of experiment [1] is Plasmodium falciparum Sir2 (PF13_0152, Sir2A). As to the kind of experiment: Plasmodium falciparum Sir2A binding compounds – biochemical, small-molecule microarray, 635 nm fluorescence, primary screen (AID 1098).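 Also: score merges spot fluorescence intensity with its signal-to-noise ratio.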 The note with it: fluorescence 635 nm, higher = more signal.
Experiment [2] in a line: probe aDKK1 binding to arrayed compounds – biochemical, biotinylated probe, 635/667 nm fluorescence, primary screen (AID 1099).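 Also: score merges 667nm spot fluorescence with signal to noise across triplicate slides; reference of the scale not given here.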 The conditions noted are these: small-molecule microarray, higher = more signal.
Experiment [3] is described as follows: probe aCHRDL2 binding to arrayed compounds – biochemical, biotinylated probe, 635/667 nm fluorescence, primary screen (AID 1100). The conditions noted are these: small-molecule microarray, higher = more signal.
Experiment [4] in a line: change in splice reporter luminescence, either direction, cell-based, HEK293, spliceosome inhibition project, primary screen (AID 1101).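 Also: HEK293 cells carrying a splicing-competent luciferase reporter gene; test concentration not given here.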 The note with it: HEK293 splicing luciferase reporter, 24 h, higher = more signal, called active from +8 up or from −8 down. (In a reporter assay the amount or activity of a reporter protein is the signal.)
Experiment [5] has as its target Fibroblast growth factor 10 (Homo sapiens) (UniProt O15520). As to the kind of experiment: compounds binding fibroblast growth factor 10 – biochemical, small-molecule microarray, 635 nm fluorescence, primary screen (AID 1102). The conditions noted are these: FGF10 binding, fluorescence 635 nm, higher = more signal.
Experiment [6] relates to glycogen synthase kinase-3 (GSK3A per assay name; protocol says GSK3B). Description: compounds binding glycogen synthase kinase-3 – biochemical, small-molecule microarray, 635 nm fluorescence, GSK3A, primary screen (AID 1103). Also: the record names both GSK3A and GSK3B. The conditions noted are these: fluorescence 635 nm, higher = more signal.
The target in experiment [7] is Epidermal growth factor receptor (Homo sapiens) (UniProt P00533). As to the kind of experiment: compounds binding epidermal growth factor receptor – biochemical, small-molecule microarray, 635 nm fluorescence, primary screen (AID 1104).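 Also: score merges 667 nm emission intensity with spot signal to noise over triplicate slides.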 The note with it: EGFR binding, higher = more signal.
Chain of Epidermal growth factor receptor (Homo sapiens) (P00533 whole entry, looked up): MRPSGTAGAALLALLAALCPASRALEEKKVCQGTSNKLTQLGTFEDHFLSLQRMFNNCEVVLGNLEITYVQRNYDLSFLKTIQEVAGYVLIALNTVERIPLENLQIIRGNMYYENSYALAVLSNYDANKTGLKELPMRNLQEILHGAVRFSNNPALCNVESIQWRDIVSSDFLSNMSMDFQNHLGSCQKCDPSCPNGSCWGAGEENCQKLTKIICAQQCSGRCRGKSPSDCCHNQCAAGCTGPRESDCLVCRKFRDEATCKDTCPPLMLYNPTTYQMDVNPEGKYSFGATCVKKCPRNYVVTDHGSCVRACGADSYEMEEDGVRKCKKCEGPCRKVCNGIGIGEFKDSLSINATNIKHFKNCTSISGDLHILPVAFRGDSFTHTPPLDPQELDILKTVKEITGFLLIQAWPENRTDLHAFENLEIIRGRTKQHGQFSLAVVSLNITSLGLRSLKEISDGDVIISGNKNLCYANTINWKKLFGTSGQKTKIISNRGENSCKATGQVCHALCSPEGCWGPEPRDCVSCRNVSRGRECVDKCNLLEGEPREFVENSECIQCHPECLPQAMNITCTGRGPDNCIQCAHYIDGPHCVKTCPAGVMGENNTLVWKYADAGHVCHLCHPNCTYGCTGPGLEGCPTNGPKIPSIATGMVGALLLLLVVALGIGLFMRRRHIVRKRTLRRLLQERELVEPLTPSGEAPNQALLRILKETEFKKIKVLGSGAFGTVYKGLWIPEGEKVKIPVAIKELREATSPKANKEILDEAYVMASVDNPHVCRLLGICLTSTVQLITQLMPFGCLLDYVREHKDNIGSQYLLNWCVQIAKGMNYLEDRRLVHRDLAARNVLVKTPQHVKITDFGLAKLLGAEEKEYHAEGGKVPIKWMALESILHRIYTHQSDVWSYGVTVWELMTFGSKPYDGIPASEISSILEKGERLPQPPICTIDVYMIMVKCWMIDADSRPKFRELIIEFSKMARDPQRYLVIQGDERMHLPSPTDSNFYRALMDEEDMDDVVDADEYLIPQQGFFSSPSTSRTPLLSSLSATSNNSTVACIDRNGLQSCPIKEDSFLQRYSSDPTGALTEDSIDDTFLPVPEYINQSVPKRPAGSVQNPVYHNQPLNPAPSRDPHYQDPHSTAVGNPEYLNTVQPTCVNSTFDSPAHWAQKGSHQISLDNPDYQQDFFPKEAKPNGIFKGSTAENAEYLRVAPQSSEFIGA
Experiment [8] deals with Follistatin-related protein 3 (Homo sapiens) (UniProt O95633). Description: compounds binding follistatin-related protein 3 – biochemical, small-molecule microarray, 635 nm fluorescence, primary screen (AID 1105).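 Also: score merges emission near 667 nm and signal to noise per printed spot across three slides.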 The note with it: FSTL3 binding, higher = more signal.
Chain of Follistatin-related protein 3 (Homo sapiens) (O95633 whole entry, looked up): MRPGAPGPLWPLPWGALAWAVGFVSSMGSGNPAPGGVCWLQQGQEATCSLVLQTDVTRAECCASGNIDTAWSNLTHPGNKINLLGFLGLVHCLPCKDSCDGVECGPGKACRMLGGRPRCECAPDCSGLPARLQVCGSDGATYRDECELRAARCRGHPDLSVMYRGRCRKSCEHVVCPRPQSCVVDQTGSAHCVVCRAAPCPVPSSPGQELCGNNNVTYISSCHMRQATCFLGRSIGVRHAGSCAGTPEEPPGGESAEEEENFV
In experiment [9] the target is Dickkopf-related protein 1 (Homo sapiens) (UniProt O94907). As to the kind of experiment: small molecules binding DKK1 protein – biochemical, small-molecule microarray, 635 nm fluorescence scan, primary screen (AID 1106).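 Also: score merges emission near 667 nm with signal to noise over three replicate slides.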 The conditions noted are these: higher = more signal.
Chain of Dickkopf-related protein 1 (Homo sapiens) (O94907 whole entry, looked up): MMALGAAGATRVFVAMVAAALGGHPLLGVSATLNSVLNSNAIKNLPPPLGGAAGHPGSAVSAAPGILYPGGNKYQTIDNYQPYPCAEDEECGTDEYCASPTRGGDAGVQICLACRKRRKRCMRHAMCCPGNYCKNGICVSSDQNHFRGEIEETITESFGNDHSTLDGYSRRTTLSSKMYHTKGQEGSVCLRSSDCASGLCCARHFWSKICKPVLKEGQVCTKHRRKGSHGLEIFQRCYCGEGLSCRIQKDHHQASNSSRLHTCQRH
In experiment [10] the test system is Inhibin beta A chain (activin A). As to the kind of experiment: small molecules binding activin A – biochemical, small-molecule microarray, 635 nm fluorescence scan, primary screen (AID 1107).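 Also: mouse activin A protein probed at 4.33 µg/mL on printed slides; score merges bound-protein fluorescence near 667 nm with spot signal-to-noise.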 The conditions noted are these: INHBA, higher = more signal.

Chain of Fibroblast growth factor 10 (Homo sapiens) (O15520 whole entry, looked up): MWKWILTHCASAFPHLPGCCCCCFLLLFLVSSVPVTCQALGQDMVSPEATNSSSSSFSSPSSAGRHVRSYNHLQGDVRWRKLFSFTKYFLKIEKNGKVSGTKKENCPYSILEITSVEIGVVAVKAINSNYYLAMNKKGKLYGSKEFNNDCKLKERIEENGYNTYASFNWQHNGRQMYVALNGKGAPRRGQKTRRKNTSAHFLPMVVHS

For the compound `CC(C)C(=C=CC[C@H](O)c1ccc(OCCO)cc1)C[C@H](O)c1ccccn1`, the composite z-score was 0.471 in experiment [1]; -0.0813 in experiment [2]; -0.233 in experiment [3]; 0.275 in [5]; 0.372 in experiment [6]; -0.511 in [7]. Besides, the composite z-score in experiment [8] is -0.11; in experiment [9], -0.478; in experiment [10], -0.262. In addition, the z-score in [4] is -0.544 (inactive).

For the compound `O=C1OCCC/C=C\[C@H]2OC34C=CCN(CCN5CCOCC5)C(=O)[C@H]3N(CCCCCCO)C(=O)[C@@H]4C12` (stereo not given in full), the composite z-score in [1] is 1.16; in [2], -0.0117; in [3], -0.0021; in experiment [5], -0.145; in experiment [6] it was 0.229; in experiment [7] it was -0.684. For the same compound, the composite z-score in experiment [8] is -0.0634; in [9], -0.528; in experiment [10], 1.41. Also, in experiment [4], the z-score was -1.4 (inactive).

Consider `COCCOC(=O)N1C(=O)[C@@]2(c3cc(C#Cc4ccc(OC)cc4)ccc31)[C@H](c1ccccc1OCCO)N1[C@H](c3ccccc3)[C@H](c3ccccc3)OC(=O)[C@H]1[C@@H]2C(=O)N1CCCCCCC1`, for which the composite z-score was 1.2 in experiment [1]; 2.8 in experiment [2]; 1.79 in experiment [3]; 1.29 in [5]; 1.34 in experiment [6]; 1.49 in experiment [7]. Also, the composite z-score in experiment [8] stood at 1.61; in experiment [9], 2.12; in experiment [10] it was 1.91. Moreover, the z-score in experiment [4] is -1.38 (inactive).

Take `CCCCC=C[C@@H](NC(=O)c1ccc(-c2ccccc2)cc1)c1ccccc1`: the composite z-score in experiment [1] came to 0.379; in [2] it was 0.0006; in experiment [3], 0.087; in [5], 0.462; in experiment [6] it was 1.08; in experiment [7] it was 0.0139. For the same compound, the composite z-score is -0.203 in [8], 0.381 in experiment [9] and 0.183 in experiment [10]. For the same compound, the z-score in experiment [4] was 2.94 (inactive).

As for `NC(N)=NCCCn1cc(CNC(=O)[C@@H](N)Cc2ccccc2)nn1`, the composite z-score is 1.23 in [1]; 0.174 in experiment [2]; 0.34 in experiment [3]; 0.697 in [5]; 0.0853 in experiment [6]; -0.38 in [7]. The composite z-score amounted to 1.36 in [8], 0.0571 in experiment [9] and 0.9 in experiment [10]. Also, the z-score in [4] is 0.292 (inactive).

In the case of `COc1ccc(CCNC(=O)[C@@H]2c3ccccc3C(=O)N(Cc3cc(C(F)(F)F)cc(C(F)(F)F)c3)[C@H]2c2ccc(CO)cc2)cc1`, the composite z-score is 1.1 in [1]; 0.0172 in [2]; 0.716 in experiment [3]; 0.0696 in experiment [5]; -0.331 in [6]; -0.358 in [7]. Also, the composite z-score in [8] was -0.272; in experiment [9], -0.594; in experiment [10] it was -0.167. Also, in experiment [4], the z-score was -0.082 (inactive).

For `COC(=O)[C@@]1(Cc2ccc(OC)cc2)[C@H]2c3cc(C(=O)N(C)C)n(CCO)c3C[C@H]2CN1C(=O)c1ccccc1`, the composite z-score in [1] was 0.137; in experiment [2], 1.14; in experiment [3], 1.27; in experiment [5], 0.0882; in experiment [6], -0.402; in [7], -0.735. For the same compound, the composite z-score in [8] is -0.42; in experiment [9], -1.18; in experiment [10], 1.07. Besides, the z-score in [4] was 0.994 (inactive).

As to `CN1C(=O)C2C=CC(C(O)COCc3ccccc3)N(N(c3ccccc3)c3ccccc3)C2C1=O` (stereo not given), the composite z-score in [1] was 0.35; in [2], 0.553; in experiment [3], 0.815; in experiment [5], 0.126; in [6], -0.588; in experiment [7], 0.238. For the same compound, the composite z-score is 0.127 in experiment [8], -0.674 in experiment [9] and -0.101 in experiment [10]. Also, the z-score in experiment [4] is 0.915 (inactive).

`C[C@@H]1ON(c2ccc(C(=O)OC(C)(C)C)cc2)[C@H](c2ccc(O)cc2)[C@H]1C(=O)N1C(=O)OC[C@H]1Cc1ccccc1`: the composite z-score is 0.632 in experiment [1]; 0.0187 in experiment [2]; -0.369 in experiment [3]; 0.663 in [5]; 1.06 in experiment [6]; 0.365 in experiment [7]. Further, the composite z-score was 0.431 in experiment [8], 0.449 in [9] and -0.0851 in experiment [10]. Further, the z-score in [4] was 0.121 (inactive).

For the compound `COCCOC(=O)N1C(=O)[C@@]2(c3cc(C#CC4=CCCCC4)ccc31)[C@H](c1ccc(OCCO)cc1)N1[C@H](c3ccccc3)[C@H](c3ccccc3)OC(=O)[C@H]1[C@@H]2C(=O)NC[C@H](O)c1ccccc1`, the composite z-score in experiment [1] was found to be 1.44; in experiment [2], 0.677; in experiment [3] it was 0.696; in experiment [5], 1.35; in experiment [6] it was 1.31; in experiment [7], 0.933. The figures for the composite z-score in experiment [8], in experiment [9] and in experiment [10] were 1.49, 1.32 and 1.29, respectively. Besides, the z-score in [4] was -0.228 (inactive).

Consider `COC(=O)[C@@]1(Cc2ccccc2N=[N+]=[N-])N=C(c2ccc(OCCCO)cc2)O[C@H]1c1ccccc1N=[N+]=[N-]`, for which the composite z-score was 1.52 in experiment [1]; 0.793 in [2]; 1 in experiment [3]; 0.386 in experiment [5]; 0.65 in experiment [6]; -0.098 in experiment [7]. The composite z-score is 0.419 in experiment [8], 0.0345 in [9] and 1.31 in [10]. Besides, the z-score in experiment [4] is 7.07 (inactive).

For the compound `C[C@H]1NC(=O)[C@@]23C(=O)N[C@@H](Cc4ccccc4)C2[C@H](C)[C@@]2(C)O[C@H]2C3/C=C/C/C=C\CNC(=O)[C@H](Cc2ccccc2)NC1=O` (stereo not given in full), the composite z-score in experiment [1] was 1.29; in experiment [2] it was -0.354; in experiment [3], -0.427; in experiment [5], 0.932; in experiment [6], 0.138; in experiment [7] it was 0.199. The composite z-score in experiment [8] is 1.01; in experiment [9] it was 0.689; in experiment [10], 1.34. Also, the z-score in experiment [4] was 0.106 (inactive).

For `CCOC(=O)C[C@H]1[C@H](OC(=O)c2ccccc2-c2ccccc2)[C@@H](NC(=O)C2CCCCC2)c2cc(OCCCO)ccc2N1C(=O)Cc1ccc(OC)cc1`, the composite z-score in experiment [1] was -0.0395; in experiment [2] it was -0.189; in experiment [3] it was 0.0017; in experiment [5], 0.0134; in [6] it was -0.625; in experiment [7], 0.0178. Further, the composite z-score in experiment [8] was 0.138; in experiment [9] it was -0.259; in experiment [10], 0.489. Further, the z-score in experiment [4] was -0.0496 (inactive).

`C=C(C)c1cc2c(c(CCCCCC)n1)[Si](C(C)C)(C(C)C)OC2`: the composite z-score was -0.491 in experiment [1]; -0.304 in experiment [2]; 0.149 in experiment [3]; -1.04 in [5]; -1.18 in experiment [6]; -1.01 in [7]. Further, the composite z-score in [8] was -1.24; in [9] it was -1.31; in experiment [10] it was 0.138. Besides, the z-score in experiment [4] is -0.392 (inactive).

`COC(=O)[C@@]1(Cc2ccccc2)[C@H]2c3cc(C(=O)N(C)C)n(CCN4CNCC4=O)c3C[C@H]2CN1C(=O)c1ccccc1`: the composite z-score was 1.59 in experiment [1]; 1.38 in experiment [2]; 1.31 in experiment [3]; -0.243 in [5]; -0.604 in experiment [6]; -1.71 in experiment [7]. Further, the composite z-score in experiment [8] is -0.618; in experiment [9] it was -1.59; in experiment [10], 0.433. Further, the z-score in [4] was 1.25 (inactive).
